# From the supplement of paper PMC10646978
# ± gives the standard deviation.
# Tests used:
# Conditions in all cases: modulator concentration 10 µM
# [1] = system: RAW-Dual (murine macrophage reporter line); assay: NF-kB reporter (SEAP) activity fold change vs agonist alone; higher = enhanced NF-kB activity
# Outline: (§1)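 Overnight stimulation with a PRR agonist followed pre-incubation for 1 hour at 37 °C with compound at 10 μM final. This was done in RAW-Dual murine macrophage reporter cells seeded at 50 000 per well in 384-well plates. NF-κB (SEAP, QUANTI-Blue absorbance at 620 nm) and IRF (Lucia luciferase, QUANTI-Luc luminescence) were read from the supernatant. Each reporter's fold change relative to the mean agonist-only control on the same plate was averaged over replicate plates.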
# [2] = system: RAW-Dual (murine macrophage reporter line); assay: IRF reporter (Lucia luciferase) activity fold change vs agonist alone; higher = enhanced IRF activity
# Outline: as §1
# [3] = system: RAW-Dual (murine macrophage reporter line); assay: viability score (confluency relative to resting cells, overnight) (fraction); higher = more viable, active = viable (0.7 or more)
# Outline: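 RAW-Dual macrophages in 384-well plates were incubated overnight with compound, final concentration 10 μM. Confluency images from IncuCyte were processed in IncuCyte software into two masks covering all imaged wells. The viability score is each well's confluency relative to resting cells, and a compound met the cutoff when both masks exceeded 70% of resting cells.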
# [4] = agonist: CpG ODN 1826 0.5 ug/mL
SMILES,"NF-kB reporter [1, 4]",NF-kB reporter ([1]; agonist: LPS 0.1 ug/mL),NF-kB reporter ([1]; agonist: MPLA […]),IRF reporter ([2]; agonist: 3'3'-cGAMP 10 ug/mL),IRF reporter ([2]; agonist: LPS 0.1 ug/mL),IRF reporter ([2]; agonist: MPLA […]),viability score [3]
COCCOC(=O)C1=C(C)NC(C)=C(C(=O)OCC=Cc2ccccc2)C1c1cccc([N+](=O)[O-])c1 (centres undefined),0.586 ± 0.052,0.539 ± 0.074,1.07 ± 0.068,0.548 ± 0.035,1.06 ± 0.035,2.1 ± 0.43,0.989 (active)
Cc1cc(C)n(-c2ccc(=O)n(CCNS(=O)(=O)c3ccccc3F)n2)n1,1.08 ± 0.09,1.08 ± 0.086,0.937 ± 0.049,1.01 ± 0.059,1.2 ± 0.081,1.13 ± 0.11,1 (active)
CC12CC3(C)CC(C)(C1)CC(C(=O)NC(C)(C)CO)(C2)C3,0.866 ± 0.067,0.867 ± 0.097,0.879 ± 0.09,0.996 ± 0.067,1.42 ± 0.096,1.52 ± 0.16,1 (active)
Cc1cc(=O)[nH]c(=S)[nH]1,1.04 ± 0.09,1.02 ± 0.11,1 ± 0.035,0.99 ± 0.073,0.969 ± 0.084,1.01 ± 0.08,1 (active)
Cc1c(F)cc(C(=O)NC2CC2)cc1-c1ccc(C(=O)NCC(C)(C)C)cn1,0.825 ± 0.21,0.994 ± 0.05,1.01 ± 0.071,1.1 ± 0.043,0.808 ± 0.18,0.932 ± 0.088,1 (active)
Nc1nc(N)nc(-c2cc(Cl)ccc2Cl)n1,0.906 ± 0.22,1 ± 0.052,1.05 ± 0.093,0.946 ± 0.052,1.18 ± 0.32,1.08 ± 0.17,0.986 (active)
O=S(=O)(N=Cc1c(O)ccc2ccccc12)c1cccs1,1.05 ± 0.23,1 ± 0.079,0.876 ± 0.12,0.74 ± 0.022,0.988 ± 0.15,0.992 ± 0.2,0.999 (active)
Cc1ccc(-n2ncc3c(Nc4cccc(C)c4)ncnc32)cc1,0.987 ± 0.2,1.14 ± 0.098,1.02 ± 0.1,0.938 ± 0.05,1.09 ± 0.23,1.19 ± 0.15,0.995 (active)
CCCOc1ccc(C=CC(=O)Nc2ccc(S(=O)(=O)Nc3ncccn3)cc2)cc1OC,0.938 ± 0.077,1.03 ± 0.06,0.963 ± 0.092,0.982 ± 0.035,1.27 ± 0.18,1.11 ± 0.23,1.01 (active)
Cc1[nH]c2ccccc2c1CCNCc1ccc(/C=C/C(=O)NO)cc1,0.22 ± 0.015,1.58 ± 0.1,2.77 ± 0.17,0.0565 ± 0.0025,0.355 ± 0.032,0.509 ± 0.06,0.055 (inactive)
Cc1cc(C(=O)Nc2ccc(-n3nnn(C)c3=O)cc2)c(C)o1,1.01 ± 0.077,1.05 ± 0.083,0.809 ± 0.041,0.985 ± 0.064,1.25 ± 0.076,1.28 ± 0.17,1.01 (active)
O=C(Nc1cc(C(F)(F)F)cc(C(F)(F)F)c1)c1cccc(Br)c1,1 ± 0.09,1.02 ± 0.079,0.911 ± 0.074,0.935 ± 0.028,1.55 ± 0.27,1.19 ± 0.26,1.01 (active)
O=C(NCC(O)Cc1ccccc1)Nc1ccc(F)cc1 (centres undefined),0.893 ± 0.096,0.969 ± 0.077,1.08 ± 0.064,1.04 ± 0.048,1.28 ± 0.3,1.36 ± 0.37,0.971 (active)
O=C(O)c1ccccc1N(Cc1ccccc1)S(=O)(=O)c1ccccc1,1.14 ± 0.13,1 ± 0.15,1.08 ± 0.061,0.965 ± 0.1,1.06 ± 0.072,0.938 ± 0.14,0.984 (active)
CS(=O)(=O)N(CC(=O)Nc1ccccc1Br)c1ccc(Cl)c(C(F)(F)F)c1,0.796 ± 0.13,0.971 ± 0.076,0.77 ± 0.072,1.15 ± 0.055,1.13 ± 0.23,1.2 ± 0.15,0.999 (active)
Cc1c(C(=O)ON=C(N)c2ccncc2)cccc1[N+](=O)[O-],1.01 ± 0.08,0.996 ± 0.06,0.851 ± 0.069,0.421 ± 0.031,1.33 ± 0.099,1.23 ± 0.16,0.992 (active)
COc1ccc(CNS(=O)(=O)c2ccc3ccccc3c2)cc1,0.795 ± 0.074,0.899 ± 0.079,1.13 ± 0.11,0.974 ± 0.052,1.49 ± 0.11,1.7 ± 0.17,0.972 (active)
O=C(O)C=Cc1cccc(NS(=O)(=O)C=Cc2ccccc2)c1,1.06 ± 0.094,0.968 ± 0.084,1.33 ± 0.19,0.956 ± 0.07,1.29 ± 0.28,1.34 ± 0.28,1.02 (active)
Clc1ccc(C2C=C(c3ccccc3)Nc3ncnn32)cc1 (centres undefined),1.08 ± 0.11,0.939 ± 0.091,0.986 ± 0.057,0.886 ± 0.17,1.1 ± 0.097,0.945 ± 0.062,1 (active)
CCOc1ccc(S(=O)(=O)N2C3CCC2CC(S(=O)(=O)c2ccccc2)C3)cc1 (centres undefined),0.976 ± 0.06,1.05 ± 0.098,0.968 ± 0.053,0.977 ± 0.044,1.25 ± 0.2,1.25 ± 0.29,0.978 (active)
COCCCNC(=O)C1CCCN(c2ccc(Sc3ccc(Br)cc3)nn2)C1 (centres undefined),0.99 ± 0.1,1.1 ± 0.095,1.15 ± 0.11,0.84 ± 0.03,0.966 ± 0.076,0.779 ± 0.2,0.993 (active)
CC(CCc1ccccc1)NCC(O)c1ccc(O)c(C(N)=O)c1.Cl (centres undefined),1.04 ± 0.15,1.18 ± 0.088,1.1 ± 0.061,0.944 ± 0.033,1.11 ± 0.095,1.22 ± 0.23,0.984 (active)
Cl.Cl.Fc1ccc(C(c2ccc(F)cc2)N2CCN(C/C=C/c3ccccc3)CC2)cc1,1.06 ± 0.087,0.97 ± 0.1,1.42 ± 0.3,1.06 ± 0.068,1.11 ± 0.082,1.26 ± 0.14,0.999 (active)
CCOC(=O)C1=C(C)OC(N)=C(C#N)C1c1ccc(O)c(OCC)c1 (centres undefined),1.19 ± 0.075,1.04 ± 0.064,1.07 ± 0.099,0.939 ± 0.038,1.31 ± 0.12,1.16 ± 0.11,1.01 (active)
Nc1ccn([C@@H]2O[C@H](CO)[C@@H](O)C2(F)F)c(=O)n1,1.8 ± 0.25,1.07 ± 0.28,1.21 ± 0.11,1.59 ± 0.088,1.61 ± 0.35,1.33 ± 0.31,0.241 (inactive)
Oc1ccc(CN2CCOCC2)cc1,1.05 ± 0.17,1.08 ± 0.094,0.971 ± 0.09,0.939 ± 0.06,1.24 ± 0.14,1.25 ± 0.13,0.995 (active)
COc1ccc(CC(C)N2CCN(c3cccc(C)c3C)CC2)cc1OC (centres undefined),0.765 ± 0.064,0.974 ± 0.074,1.03 ± 0.08,0.787 ± 0.056,1.75 ± 0.22,1.16 ± 0.11,0.6 (inactive)
